# From PubChem BioAssay AID488890 (Southern Research Specialized Biocontainment Screening …, 2010)
# Among all 320,000 compounds or so, about 1,300 (0.41%) were called active. About 3% were inconclusive and are not listed. No rule for the calls is given here. Only a sample is shown. Results with a measured potency or affinity are listed apart.
# Assay: growth inhibition of non-replicating M. tuberculosis (AID 488890);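 also: plate controls were DMSO cells for no effect and high antibiotic wells for full effect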
# Conditions: Mycobacterium tuberculosis non-replicating, at 25 µM, stronger effect = higher value
row,Structure (SMILES),inhibition [%]
1,COc1ccc(NC(=O)Nc2cccc(NC(C)=O)c2)c(OC)c1,15.4
2,COCCNc1nnc(SCC(=O)NNC(=O)c2ccccc2)s1,-9.33
3,COc1ccc(/C=C2/C(=O)N(c3ccccc3)N=C2C)cc1,0.19
4,CC(=O)Oc1ccc(/C=C2/C(=O)N(c3ccccc3)N=C2C)cc1,32.7
5,C(=N\N=C\c1ccccc1)/c1ccccc1,9.87
6,CCc1nn(CCCC(=O)N2CCC(C)CC2)c(=O)c2cc3occc3n12,2.85
7,O=C(NCc1ccncc1)c1cnccn1,-7.93
8,O=C(NCc1ccc(Cl)cc1)c1cnccn1,68.3
9,NS(=O)(=O)c1ccc(CNC(=O)c2cnccn2)cc1,-8.46
10,COc1ccc(CNC(=O)c2cnccn2)cc1,66.2
11,CSc1ccc(NC(=O)NCCCN2CCN(c3ccccc3F)CC2)cc1,50.5
12,Cc1cc(C)cc(NC(=O)C2C3C=CC4(O3)C2C(=O)N(CCCN2CCCCC2)C4C(=O)NC2CCCCC2)c1 (stereo not given),8.2
13,Cc1cc(OC(=O)c2ccc(S(=O)(=O)N3CCCCC3)cc2)c([N+](=O)[O-])c(=O)[nH]1,-2.75
14,Cc1cc(C(=O)OCC(=O)Nc2cc(Cl)ccc2C)c(C)o1,0.98
15,O=C(NCc1ccco1)c1ccc(NS(=O)(=O)c2cccc(F)c2)cc1,29.2
16,CC(C)COc1ccc(C(=O)Nc2ccc(N3CCOCC3)cc2N2CCOCC2)cc1,43
17,COc1cccc2cc(-c3nnc(-c4ccccc4)o3)c(=O)oc12,79.1
18,O=c1oc2c(O)cccc2cc1-c1nc2ccccc2[nH]1,7.2
19,COc1cccc2cc(-c3ccccc3)c(=O)oc12,54.4
20,COc1ccc(-c2cc3cccc(OC)c3oc2=O)cc1,24.1
21,O=C(CNS(=O)(=O)c1ccc(Cl)c(C(F)(F)F)c1)NC1CCCCC1,20.4
22,N#CCSc1nnc(Cc2ccc3c(c2)OCO3)o1,73.3
23,CC(=O)CSc1nnc(Cc2ccc3c(c2)OCO3)o1,73.1
24,Cn1nc(-c2ccccc2)c(COC(=O)c2cccc(Cl)c2)c1S(=O)(=O)c1ccccc1,-7.33

row,Structure (SMILES),inhibition [%]
1,O=C(Nc1cccc(-c2nc3ccccc3c(=O)o2)c1)c1ccccc1,60.9
2,CCCC(=O)Nc1cccc(-c2nc3ccccc3o2)c1,-1.01
3,CC(C)C(=O)Nc1cccc(-c2nc3ccccc3o2)c1,9.28
4,O=C(Nc1ccc2nc(-c3ccccc3)oc2c1)c1ccco1,-0.45
5,CC(=O)Nc1cccc(-c2nc3ccccc3o2)c1,8.44
6,CC(=O)Nc1ccc(-c2nc3ccccc3c(=O)o2)cc1,68.8
7,CCCC(=O)Nc1cccc(-c2nc3cc(C)c(C)cc3o2)c1,-4.03
8,CCC(CC)C(=O)Nc1cccc(-c2nc3ccccc3o2)c1,-1.13
9,O=P(Oc1ccccc1)(Oc1ccccc1)C(O)c1ccc(Cl)cc1 (stereo not given),-12
10,COc1cccc(CN2CCNC(=O)C2CC(=O)NC2Cc3ccccc3C2)c1 (stereo not given),-15.6
11,COc1ccc(C(=O)/C=C\N2CCOCC2)cc1,10.4
12,COCCNC(=S)N1CCC(NC(=O)Nc2ccc(C)cc2)CC1,-2
13,O=C(NCCCNC(=O)c1ccco1)c1ccc(F)cc1,-2.4
14,CC(=O)N1N=C(c2ccc(Cl)cc2)CC1c1ccc([N+](=O)[O-])cc1 (stereo not given),-10.2
15,O=C(c1ccc([N+](=O)[O-])cc1)N1CCSC1c1ccc(Cl)cc1 (stereo not given),6.9
16,COc1ccccc1CNC(=O)CCCn1nc(C)c2c(C)n(-c3ccccc3)nc2c1=O,5.28
17,O=C(CNC(=O)N1CC(=O)Nc2ccccc21)Nc1cc(Cl)ccc1Cl,5.7
18,CN1C(=O)N(C)C(c2ccccc2Cl)C2=C1CC(C)(C)CC2=O (stereo not given),1.21
19,O=C(O)c1ccc(N=N/C(=N\Nc2ccc(C(=O)O)cc2)c2ccccc2)cc1,29.9
20,Brc1ccc(N/N=C(/N=Nc2nn[nH]n2)c2ccccc2)cc1,76.2
21,CCOC(=O)c1nc(C)nc(Sc2n[nH]c(-c3cc(C(F)(F)F)cc(C(F)(F)F)c3)n2)c1C,46.5
22,O=C(O)c1ccccc1C(=O)Nc1ccc(S(=O)(=O)NC2CCCCC2)cc1,-4.02
23,CCC(C)C(NC(=O)c1ccccc1NC(=O)c1ccc(OC)cc1)C(=O)NCCCn1ccnc1 (stereo not given),7.04
24,CC1(N(O)/C=C2\C=CC=CC2=O)CCCCC1=O (stereo not given),3.64

row,Structure (SMILES),inhibition [%]
1,O=C(CN1CCN(S(=O)(=O)c2ccccc2F)CC1)Nc1ccccc1C(=O)c1ccccc1,27.9
2,Cc1onc(-c2ccccc2Cl)c1C(=O)O/N=C(\N)c1ccccc1,10.2
3,Cc1onc(-c2c(Cl)cccc2Cl)c1C(=O)O/N=C(\C#N)c1c(Cl)cccc1Cl,4.59
4,C/C(=N\OC(=O)c1c(-c2c(F)cccc2Cl)noc1C)c1nccs1,4.04
5,Cc1onc(-c2cccc(Cl)c2Cl)c1C(=O)O/N=C(\N)c1ccc([N+](=O)[O-])o1,60
6,O=C(O)c1cccc2c1C(=O)c1ccc(-c3ccc(OC(F)(F)F)cc3)cc1S2(=O)=O,-2.64
7,O=[N+]([O-])c1cc(/C=N/OCc2c(Cl)cccc2Cl)ccc1N1CCOCC1,22.5
8,CCOC(=O)N1CCN(c2ccc(Cl)c(Cl)c2)CC1,75.6
9,COC(=O)N1CCN(c2ccc(Cl)c(Cl)c2)CC1,39
10,Cc1cc(Cl)c(S(=O)(=O)N2CCN(c3cccc(C)c3C)CC2)cc1OCC(N)=O,6.33
11,COC(=O)c1[nH]c2ccc(C)cc2c1NC(=O)C1=COCCO1,2.53
12,COc1cc(C(=O)N/N=C(\c2ccccc2)c2ccccn2)cc(OC)c1OC,43.4
13,O=C(c1cccc([N+](=O)[O-])c1)c1ccccn1,2.21
14,C/C(=N/NC(=O)CNC(=O)c1ccccn1)c1cccc([N+](=O)[O-])c1,-4.01
15,COc1ccc(C(=O)NNC(=O)c2ccccn2)cc1,12.8
16,O=C(N/N=C(\c1ccccc1)c1cccnc1)c1cc(O)ccc1O,30.3
17,O=C(N/N=C(\c1ccccc1)c1cccnc1)c1ccc(O)cc1,-6.44
18,COc1ccc(C(=O)NCCNC(=O)c2ccccn2)cc1,-3.54
19,COc1cccc(C(=O)NCCNC(=O)c2ccccn2)c1,-10.9
20,C(=N\N1CCN(Cc2ccccc2)CC1)/c1ccc(-c2ccccc2)cc1,43
21,Cc1ccc(CNC(=O)Cn2nnc(C(=O)Nc3cccc(C)c3C)c2N)cc1,-3.98
22,CC(C)c1ccccc1NC(=O)c1ccccc1NC(=O)C1CCCCC1,-1.84
